# Source: PubChem BioAssay
# Target: Dickkopf-related protein 1 (Homo sapiens) (UniProt O94907)
# Experiment: small molecules binding DKK1 protein – biochemical, small-molecule microarray, 635 nm fluorescence scan, primary screen (AID 1106);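 also: score merges emission near 667 nm with signal to noise over three replicate slides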
# Settings: higher = more signal
# Chain of Dickkopf-related protein 1 (Homo sapiens) (O94907 whole entry, looked up): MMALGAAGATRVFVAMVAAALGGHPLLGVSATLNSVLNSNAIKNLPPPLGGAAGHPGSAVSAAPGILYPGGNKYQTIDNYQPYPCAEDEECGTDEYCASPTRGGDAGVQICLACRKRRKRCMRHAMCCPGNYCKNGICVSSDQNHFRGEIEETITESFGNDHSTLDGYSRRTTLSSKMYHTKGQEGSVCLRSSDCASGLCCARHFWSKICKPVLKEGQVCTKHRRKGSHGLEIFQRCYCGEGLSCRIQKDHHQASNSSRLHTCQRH
row,SMILES,composite z-score
1,O=C1C2C=CC(C(O)C3CC=CCC3)N(Nc3ccccc3)C2C(=O)N1c1ccccc1 (configuration not stated),0.333
2,[N-]=[N+]=Nc1ccccc1C[C@@]1(C(=O)N2CCOCC2)N=C(c2ccc(OCCCO)cc2)O[C@@H]1c1ccccc1,-0.0771
3,CCC#CCN(Cc1ccccc1Br)[C@H](/C=C/C1CC1)[C@@H](O)Cc1ccccc1,-0.642
4,Cc1ccc(F)cc1S(=O)(=O)N[C@@H]1CCN(Cc2ccc(Br)cc2)C1,0.677
5,CC1CC/C=C\[C@H]2OC34C=CCN(C(C)C)C(=O)[C@H]3N(CCO)C(=O)[C@@H]4C2C(=O)O1 (some centres not stated),-1.28
6,CCOC(=O)C[C@H]1[C@H](OC(=O)c2cc3ccccc3oc2=O)[C@@H](NC(=O)CC(C)C)c2cc(OCCCO)ccc2N1C(=O)c1ccc2ccccc2n1,0.409
7,[N-]=[N+]=Nc1ccccc1C[C@]1(C(=O)NCCN2CCOCC2)COC(c2ccc(OCCCO)cc2)=N1,0.234
8,COC(=O)[C@]1(CCS(=O)(=O)c2ccccc2)N=C(c2ccc(OCCCO)cc2)O[C@@H]1c1ccccc1N=[N+]=[N-],0.666
9,COc1ccc(CCNC(=O)[C@@H]2c3ccccc3C(=O)N(C3CCCCC3)[C@H]2c2ccc(CO)cc2)cc1,-0.487
10,O=C(NCc1ccc(F)cc1)[C@H]1C[C@H]2C(=O)NCC(=O)N2[C@H]1c1ccc(O)cc1,0.787
11,CC(c1ccccc1)C(O)C1C=CC2C(=O)N(C)C(=O)C2N1Nc1ccccc1 (configuration not stated),-0.452
12,COc1ccc(C#Cc2ccc3c(c2)[C@]2(C(=O)N3)[C@H](c3ccc(O)cc3)N3[C@H](c4ccccc4)[C@H](c4ccccc4)OC(=O)[C@H]3[C@@H]2C(=O)Nc2nc3ccccc3s2)cc1,0.775
